# Experimental data taken from PubChem BioAssay (NCI).
# About 79,000 compounds went through this panel and 15% of them were active in at least one assay; those are over-represented in the sample as a whole. A number with no mark means an inactive call. The source made the active and inactive calls. No stated cut-off is given here; in the data, active means growth inhibition above about 70%; inactive means the rest.
# Legend:
# [1] = NCI Yeast Anticancer Drug Screen. Data for the rad50 strain (AID 155);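 further: 0% = growth of vehicle-only cultures of the same strain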; conditions: S. cerevisiae rad50 strain growth inhibition, hits give high values
# In short: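 Readout: growth inhibition relative to vehicle-treated cultures. Compound exposure was carried out in a genetically defined yeast strain deficient in DNA damage repair.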
# [2] = NCI Yeast Anticancer Drug Screen. Data for the mec2-1 strain (AID 157); conditions: S. cerevisiae mec2-1 strain, hits give high values
# In short: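 Readout is yeast growth inhibition, normalised to vehicle-treated controls, in the mec2-1 strain exposed to compound.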
# [3] = NCI Yeast Anticancer Drug Screen. Data for the sgs1 mgt1 strain (AID 161);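 further: 0% = growth of cultures given vehicle only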; conditions: S. cerevisiae sgs1 mgt1 strain, hits give high values
# In short: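 Growth of a repair-deficient yeast mutant was monitored after compound treatment and expressed as inhibition relative to vehicle-treated cultures.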
# [4] = NCI Yeast Anticancer Drug Screen. Data for the cln2 rad14 strain (AID 165);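 further: 0% = growth equal to vehicle treated cultures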; conditions: S. cerevisiae cln2 rad14 strain, hits give high values
# In short: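 Relative to vehicle controls, growth inhibition of compound-treated cln2 rad14 yeast was recorded.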
# [5] = NCI Yeast Anticancer Drug Screen. Data for the bub3 strain (AID 167); conditions: S. cerevisiae bub3 mutant strain, hits give high values
# In short: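 Readout: yeast growth inhibition, expressed relative to vehicle-only wells. The test organism is a mutant strain from a panel with lesions in DNA repair or checkpoint genes.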
# [6] = NCI Yeast Anticancer Drug Screen. Data for the mlh1 rad18 strain (AID 175); conditions: S. cerevisiae mlh1 rad18 strain growth inhibition, hits give high values
# In short: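 Test agents were incubated with a yeast strain of defined genotype (DNA damage repair defect). Inhibition of growth was derived by comparison with vehicle-exposed cultures.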
# [7] = at 5.0 µM (retest, dose inferred, filed as 0.5)
# [8] = at 50.0 µM (retest, dose inferred, filed as 5.0)
SMILES,"growth inhibition [1, 7]","growth inhibition [1, 8]",growth inhibition ([1]; at 50.0 µM),"growth inhibition [2, 7]","growth inhibition [2, 8]",growth inhibition ([2]; at 50.0 µM),"growth inhibition [3, 7]","growth inhibition [3, 8]",growth inhibition ([3]; at 50.0 µM),"growth inhibition [4, 7] [%]","growth inhibition [4, 8]",growth inhibition ([4]; at 50.0 µM),"growth inhibition [5, 7] [%]","growth inhibition [5, 8]",growth inhibition ([5]; at 50.0 µM),"growth inhibition [6, 7]","growth inhibition [6, 8]",growth inhibition ([6]; at 50.0 µM)
O=C(Nc1c(Cl)cccc1Cl)Oc1cccc2cccnc12,58%,97% (active),88.5% (active),35%,98% (active),90.6% (active),60%,99% (active),90.6% (active),20,98% (active),88% (active),42,96% (active),89.4% (active),57%,97% (active),88.3% (active)
Clc1ccc2c(NCCCCCCNc3ccnc4cc(Cl)ccc34)ccnc2c1,2%,90% (active),65.9%,-3%,98% (active),92.4% (active),-10%,95% (active),87.5% (active),-2,75% (active),72.4% (active),-11,92% (active),81.1% (active),12%,97% (active),95.8% (active)
O=C1Nc2ccccc2/C1=C\c1ccccn1,41%,76% (active),68.7%,22%,60%,30.9%,34%,76% (active),48.7%,32,38%,9%,26,68%,56%,49%,86% (active),51%
COC1(OC)OC2=C(OC1(OC)OC)c1ccccc1C2=O,8%,12%,37.9%,9%,14%,-13.1%,5%,7%,-11.8%,5,3%,-15.2%,4,8%,-16.6%,14%,12%,-55.2%
CCCCCCCCCCCCCC(=O)OCC(O)CO (stereo not given),2%,2%,-2.25%,2%,28%,6.1%,4%,11%,-0.5%,7,10%,75.3% (active),1,22%,8.05%,3%,12%,8.55%
O=C1C2=C(Nc3cc([N+](=O)[O-])ccc3N2)OC1c1c2ccccc2cc2ccccc12 (stereo not given),89% (active),98% (active),93.5% (active),70% (active),99% (active),66.4%,70% (active),99% (active),96% (active),62,98% (active),35.5%,34,99% (active),78.4% (active),92% (active),99% (active),93.6% (active)
CC1(COc2ccccc2OCC2(C)CO2)CO1 (stereo not given),5%,4%,12.2%,2%,1%,1.15%,0%,10%,7.75%,2,4%,70.7% (active),-2,-3%,5.6%,7%,36%,5.35%
Cc1ccc([PH+](CC[PH+](c2ccccc2)c2ccccc2)c2ccc(C)cc2)cc1.Cc1ccc([PH+](CC[PH+](c2ccccc2)c2ccccc2)c2ccc(C)cc2)cc1.[Pt],40%,88% (active),88.8% (active),26%,91% (active),90.7% (active),33%,95% (active),91.3% (active),34,93% (active),89.8% (active),29,94% (active),90.7% (active),39%,93% (active),88.5% (active)
COc1cc(/C=C(\C#N)c2ccc([N+](=O)[O-])cc2)ccc1O,-13%,1%,75.4% (active),-23%,-3%,51.2%,-16%,-4%,74% (active),-5,33%,66.5%,-20,50%,81.7% (active),-35%,57%,64.2%
N#CC(C#N)=C1CCC(CC2CCCCC2)CC1 (stereo not given),-117%,96% (active),98.6% (active),-49%,96% (active),98.6% (active),-60%,96% (active),98% (active),-56,97% (active),98.5% (active),-58,97% (active),98% (active),-92%,96% (active),98.5% (active)
O=[N+]([O-])c1ccc(NCc2ccccc2)c([N+](=O)[O-])c1,-8%,69%,14.6%,-16%,55%,31.1%,4%,72% (active),60.6%,-10,62%,-166%,19,86% (active),72.7% (active),-2%,80% (active),68%
NNc1cc([N+](=O)[O-])ccc1Cl,5%,93% (active),88.5% (active),6%,68%,91.2% (active),-8%,84% (active),90.8% (active),4,38%,68%,24,94% (active),95.1% (active),-20%,95% (active),98.5% (active)
COc1ccc2nc3cc(Cl)ccc3c(Nc3ccc(O)c(CNCCO)c3)c2c1,-27%,63%,88.9% (active),-1%,-6%,31.9%,-5%,44%,81% (active),-2,-11%,17.2%,0,-4%,-7.15%,-9%,12%,29.6%
O=S1(=O)CC(Cl)(Cl)C1,3%,49%,19.6%,3%,52%,2.85%,7%,20%,15.1%,-1,25%,75.3% (active),4,58%,-17.8%,5%,58%,11.6%
COCCN1C(=O)C2c3[nH]c4ccccc4c3C3CCC(C(C)(C)C)CC3C2C1=O (stereo not given),-2%,98% (active),93.8% (active),-1%,98% (active),96% (active),-7%,98% (active),88.7% (active),-21,96% (active),95.6% (active),-4,94% (active),94.2% (active),4%,98% (active),94.5% (active)
Cc1cc2nc(CC(=O)c3ccncc3)c(CC(=O)c3ccncc3)nc2cc1C,6%,75% (active),78% (active),9%,60%,53.9%,10%,59%,65.5%,25,84% (active),75.2% (active),31,89% (active),61.1%,12%,59%,66.5%
CCCCCCCC/C=C1\CCC(CN(C)C)C1=O (stereo not given),-2%,97% (active),89.6% (active),-35%,99% (active),93.2% (active),-13%,97% (active),90.7% (active),8,95% (active),89.5% (active),-23,98% (active),89.6% (active),-19%,97% (active),89.1% (active)
Cc1ccc(S(=O)(=O)N2CCN3C(=O)c4ccccc4C32c2ccc(F)cc2)cc1 (stereo not given),20%,95% (active),31.8%,17%,96% (active),26.3%,88% (active),99% (active),63.2%,28,98% (active),22.9%,37,98% (active),50.7%,30%,96% (active),29.2%
COC(=O)C12CCC(=O)C(C)=C1CCC(OC)(OC)C2 (stereo not given),-5%,4%,95.2% (active),-10%,6%,16.9%,7%,17%,66.5%,-2,-7%,-1%,-2,-3%,61.8%,10%,11%,82.3% (active)
C/C(=N/Nc1ccc([N+](=O)[O-])cc1[N+](=O)[O-])C1=CCC(C(C)(C)C)CC1 (stereo not given),7%,2%,-6.7%,-4%,-11%,-32.5%,-5%,27%,-7.05%,4,-1%,38.8%,-3,-1%,-11.6%,-7%,-6%,11.8%
